Measurements from PubChem BioAssay (NCI).
This is part of a sample that, as a whole, favours compounds with a hit. Of some 83,000 tested, about 20% had one in any assay.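 Compound tested at a single concentration for 48 hours in 96-well plates; a percent growth value below 10 was scored as active.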 Active and inactive are the calls of the source.

The molecules below were run on MDA-MB-468 breast (assay: NCI-60 one-dose screen, 48 h (100 = growth as untreated, 0 = no growth, -100 = all killed)). Conditions: 10 µM unless noted.
In the case of Cc1cc(N)cc(C)c1-c1c(Br)cc(N)cc1Br, the growth is reported as -28% (active). With COc1cccc(C(=O)NCCCNc2cc(-c3cn(-c4ccccc4)nc3-c3cccc(OC)c3)ccn2)c1 the growth was 29.1% (inactive). With Nc1[nH]nc2nc(-c3ccccc3)n3c4ccccc4nc3c12 the growth was 88.7% (inactive). With N#C/C(=C\c1ccc(C(F)(F)F)cc1)c1cc2ccccc2[nH]1 the growth was 96.9% (inactive). Nc1ccc2c(c1)Cc1cc(N)c(N)cc1-2 was tested, and the growth was 76.6% (inactive). C=C1C(=O)O[C@H]2[C@H]1CC/C(COC(=O)NCc1ccc(Cn3c(=O)sn(-c4ccc(OC)cc4)c3=O)cc1)=C\CC[C@@]1(C)O[C@@H]21 was tested, and the growth was 17.9% (inactive). In the case of C1=C[C@H]2O[C@@H]1c1ccc3[nH]ccc3c12, the growth is reported as 76.2% (inactive). CC(=O)N1CC(Nc2ccc(OC(F)(F)F)cc2)=CC1=O was tested, and the growth was 13.8% (inactive). In the case of COc1ccc(-c2ccc(-c3ccc(C(=N)N)nc3)s2)cc1Cl, the growth is reported as -51.8% (active). For Cc1nn(Cc2ccccc2)cc1C(=O)Nc1sc2c(c1C(N)=O)CCC(=O)C2, the growth was 47.2% (inactive). For C[C@@H]1O[C@@H](O[C@@H]2C[C@H](c3ccc4c(c3O)C(=O)C3=C(C4=O)[C@@]4(O)C(=O)C[C@](C)(O)C[C@@]4(O)C=C3)O[C@H](C)[C@H]2O)C[C@H](O)[C@@H]1O, the growth was 106% (inactive). For C/C(=C(\c1ccc(OCCCN(C)C)cc1)c1ccc(OC(=O)Cc2ccccc2)cc1)c1ccc(Cl)cc1, the growth was 84.1% (inactive). CNCCCn1c2c(c3ccc([N+](=O)[O-])cc3c1=O)C(=O)c1cc(OC)cnc1-2 was tested, and the growth was -39.5% (active).
